# Assay outcomes: PubChem, National Center for Advancing Translational Sciences (NCATS)
# The list is not random: actives were taken first. Their share in the collection is about 19%.
# DT40 TDP1 CPT – growth inhibition of DT40 Tdp1-/-;hTDP1 cells with camptothecin (screen for TDP1 inhibitors) | actives 12% (n = 420,000) | Potency, µM (highest dose often 46.2 µM), for the others: at the top dose activity change, negative = growth inhibition, actives largely listed as inhibitors | chicken DT40 Tdp1-/-;hTDP1 cells + 20 nM CPT, ATP luminescence, 48 h | AID 686979; also: potency is read from the fitted curve at half-maximal effect; % is scaled to controls: 0 for no effect and ±100 for the full control effect; nearly all actives have a fitted effect of over 55% in size
#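 Chicken DT40 Tdp1-/- cells complemented with human TDP1, 400 cells/well, exposed to compounds plus 20 nM camptothecin for at least 48 h at 37 C; viability read as ATP content by CellTiter-Glo luminescence.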
# TDP1 cell noCPT – qHTS for Inhibitors of human tyrosyl-DNA phosphodiesterase 1 (TDP1): qHTS in cells in absence of CPT | Potency, µM (highest dose often 46.2 µM), for the others: at the highest dose activity change, negative = growth inhibition, actives largely listed as inhibitors | actives 15% (n = 420,000) | DT40 Tdp1-/- hTDP1 cells, no CPT, ATP luminescence, 48 h; also: potency is read from the fitted curve at half-maximal effect; % is scaled to controls: 0 for no effect and ±100 for the full control effect; nearly all actives have a fitted effect of over 55% in size
#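 Growth of hTDP1-complemented DT40 Tdp1-knockout cells is measured by ATP luminescence after at least 48 hr compound exposure at 37 °C, with DMSO substituting for the 20 nM CPT used in the parallel screen.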
# IL1B secr inh – inhibitors of inflammasome signaling (IL-1 beta secretion); THP-1 LPS/ATP IL-1B secretion, AlphaLISA, 16 h; active compounds read low; activity change, % at 57.5 µM; actives 4.7% (n = 360,000); in the data active = activity change below about -50%; inconclusive = mostly about -30% to -49%; also: % is scaled to controls: 0 for no effect and ±100 for the full control effect
#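 THP-1 cells pretreated 1 hr with compounds (up to 57.5 uM final), then stimulated with LPS (250 ng/mL final) plus ATP (1.25 mM final); secreted IL-1B measured by AlphaLISA after 16 hr, decreased signal indicating inhibition.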
# MCF10A rereplic – inducers of DNA re-replication in MCF 10A breast cells; MCF 10A DNA re-replication, Hoechst nuclear intensity, 48 h; Potency, µM (highest dose often 46.1 µM), without a hit: at the top dose activity, positive = re-replication, most hits filed as activators; actives 2.9% (n = 350,000); also: potency is read from the fitted curve at half-maximal effect; % of control where 0% means no effect; nearly all actives have a fitted effect of over 50% in size
# SW480 rerep – inducers of DNA re-replication in SW480 colon cancer cells | SW480 DNA re-replication, Hoechst DNA content imaging, 48 h | Potency, µM (series often up to 46.1 µM), without a hit: top-dose re-replication activation, actives largely listed as activators | actives 1.8% (n = 340,000) | AID 624297; also: potency is read from the fitted curve at half-maximal effect; % of control where 0% means no effect; nearly all actives have a fitted effect of over 55% in size
#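 DNA re-replication was detected as more nuclei of elevated Hoechst intensity after 48 hr exposure to compound (23 nL pinned per well of 250 cells).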
# Chronic BCR inh – inhibitors of chronic active B-cell receptor signaling; Potency, µM (highest dose often 46.1 µM), without a hit: at the highest dose activity change, negative = inhibition, usual class: inhibitors; ABC-DLBCL IkBa-CBG/CBR reporter, luminescence ratio, 4 h; actives 0.05% (n = 340,000); AID 493014; active = well fitted inhibition curve with a large enough effect in the signal ratio, with a control signal flat, not every such curve was filed as active; inconclusive = small, poorly fitted or top-dose-only effect, or effect the other way, or a change in a side signal; the % refers to the signal ratio;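 also: potency is read from the fitted curve at half-maximal effect; plate controls were basal doxycycline-induced cells for no effect and cells given 10 µM MG132 for full effect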
#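 Compounds up to 46 uM were incubated four hours with TMD8 cells whose green CBG68 luciferase is fused to IkappaBalpha; red CBR luminescence normalised the signal, and concentration-effect curves were fitted to fusion, red and ratio data.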
# Starred values were filed as active, the others as inactive; u = inconclusive; x = not tested or not shown; ! = not confirmed by another sample; [ ] = remark or other dose. Unless noted, calls follow the shape of the dose curve; as a rule, active = well fitted curve in the direction sought with a large enough effect; inconclusive = small, poorly fitted or top-dose-only effect, or another doubt; inactive = no such curve, though single readings can be large; an effect the other way counts as inactive or inconclusive.
SMILES,DT40 TDP1 CPT,TDP1 cell noCPT,IL1B secr inh,MCF10A rereplic,SW480 rerep,Chronic BCR inh
CCCNC(=O)c1ccc(N2CCC3(CC2)CC(c2ccccc2)=NO3)c(NC(=O)c2cccc(C)c2)c1,8.2µM*,u,-10,-2%,10%,-4%
COc1ccc(C)cc1NC(=O)C(=O)NCC(c1cccnc1)N1CCc2ccccc21 (stereo unspecified),u,15µM*,x,x,x,x
OCCNc1nc(-c2cccs2)nc2ccccc12,11%,-16%,x,x,x,x
CCOC(=O)N1CCN(C(=O)CCN2C(=O)/C(=C\c3cccc(OC)c3)SC2=S)CC1,-96%,15µM*,9,-7%,22%,-5%
CC(C)c1cccc(C(C)C)c1NC(=O)CNCC(O)c1ccccc1 (stereo unspecified),-6%,-3%,-27,-8%,-15%,7%
Cc1[nH]n(-c2ccccc2)c(=O)c1/C=N/Nc1nncc(-c2ccccc2)n1,1µM*,1µM*,40,3%,0%,26%
C#CC[N+](C)(C)C(C#Cc1ccccc1)CC=C (stereo unspecified),12µM*,18µM*,-73*,u,-1%,2%
Clc1ccc2c(N3CCOCC3)ccnc2c1,-27%,u,-15,u,0%,u
COc1ccc2c(c1)c1c(c(=O)n(CCc3ccccc3)c(=O)n1Cc1ccc(F)cc1)n2C,-8%,-12%,x,x,x,x
COc1ccc(C(=O)NC2CCCN(Cc3ccccc3F)C2)c(OC)c1OC (stereo unspecified),u,5.2µM*,11,u,0%,-1%
CC(C)C(c1nnnn1Cc1ccccc1)N(CCCO)Cc1cc2cc3c(cc2[nH]c1=O)OCO3 (stereo unspecified),u,16µM*,-60*,1%,0%,u
N#Cc1ccc(C2CC(OCCF)=CC(=O)O2)cc1 (stereo unspecified),1%,2%,2,x,x,x
O=C(c1cccc(F)c1)N1CCN(S(=O)(=O)Cc2ccccc2)CC1,-4%,13%,11,-1%,-8%,3%
COc1ccc(CN2[C@@H](CC(=O)O)c3ccccc3S2(=O)=O)cc1,u,2.8µM*!,0,-9%,1%,x
COc1ccc(C(C)=O)cc1CSc1nnc(-c2ccc(Cl)cc2)n1-c1ccccc1,13µM*,13µM*,-23,u,10%[9.22 µM],u
O=S(=O)(Nc1ccccc1)C1CCCCC1,-7%,3%,6,-4%,-7%,x
COc1ccc(NC(=O)CSc2ncccc2C(=O)O)cc1OC,5%,-4%,x,x,x,5%
COC(=O)c1ccc(NC(=O)CC2C(=O)N(c3ccc(Cl)cc3)C(=O)N2Cc2cccs2)cc1 (stereo unspecified),23µM*,u,x,x,x,x
CC1CCN(C2=C(NS(=O)(=O)c3ccc(Br)cc3)C(=O)c3ccccc3C2=O)CC1,u,18µM*,u,2%,-17%,u
CCOc1ccc(CCNC(=O)CS(=O)(=O)Cc2nc(-c3ccccc3F)oc2C)cc1,u,12µM*,-61*,-2%,-2%,1%
COc1cc(F)c(S(=O)(=O)N2CCOc3ccccc32)cc1OC,u,-24%,-5,-5%,1%,u
OC(c1ccc(Cl)c(F)c1)c1ncc(-c2ccccc2F)[nH]1 (stereo unspecified),16µM*,u,46,x,x,x
Cc1cc(C)n(CCCNC(=O)C2CC(=O)N(Cc3ccccc3)C2)n1 (stereo unspecified),21%,-3%,4,-2%,-4%,-1%
COc1ccc(-c2nnc(-c3cccnc3)o2)cc1OC,12µM*,u,-24,u,-11%,-2%
COc1ccc(-c2nc3sc(CCNC(=O)C(=O)Nc4ccccc4C#N)c(C)n3n2)cc1,-9%,-21%,x,x,x,8%
SMILES,DT40 TDP1 CPT,TDP1 cell noCPT,IL1B secr inh,MCF10A rereplic,SW480 rerep,Chronic BCR inh
COc1ccc(CN2C(=O)C(Cc3ccccc3)Nc3ncnc(N4CCN(c5ccccc5)CC4)c32)cc1 (stereo unspecified),u,u,u,-6%,9%,-3%
COc1ccc(CNc2ccc(Br)cc2)cc1,u,4%,-6,9%,-17%,u
COc1ccc(CN(C)C(=O)CCN=C2NS(=O)(=O)c3ccccc32)c(OC)c1,-20%,-3%,23,3%,-35%,-10%
CN1CCN(C(=O)C(=O)c2cn(CC(=O)N3CCOCC3)c3ccccc23)CC1,-2%,-23%,-22,x,x,x
CCOC(=O)c1c(C)oc2ncnc(N3CCN(c4ccc(C)cc4C)CC3)c12,21µM*,23µM*,x,x,x,x
Cc1cc(Nc2ccccc2)n2nc(C)c(-c3ccccc3)c2n1,-28%,u,-5,0%,u,u
COCCCn1c(N)c(-c2nc3ccccc3n2C)c2nc3ccccc3nc21,26µM*,23µM*,u,23µM*,u,u
COC(=O)c1ccc(C(=O)Nc2ccc3nc(-c4cccnc4)[nH]c3c2)cc1,-16%,5.2µM*,-16,-12%,2%,15%
COc1cc(OC)c(-c2cc(C(=O)NCc3ccc(F)cc3)c3c(-c4ccccc4)[nH]nc3n2)cc1OC,u,u,x,x,x,-4%
CCOC(=O)C1CCCCN1S(=O)(=O)c1ccc2c(c1)CC(C)N2C(=O)C1CCC1 (stereo unspecified),23µM*,9.2µM*,-6,u,13%,u
CCc1[nH]nc(C(=O)N2CCCC(N3CCN(c4ccccc4C)CC3)C2)c1C (stereo unspecified),16µM*,u,-17,-2%,-8%,-3%
Oc1ccc(/C=N/Nc2nccnc2Cl)c(O)c1,3.3µM*,3.3µM*,23,4%,6%,u
COC1CCCN(C(=O)c2cccc(OC3CCN(S(C)(=O)=O)CC3)c2)C1 (stereo unspecified),-14%,26%,18,1%,-13%,6%
O=C(Nc1cccc2cccnc12)c1ccc2sc([C@@H]3O[C@H](CO)[C@H](O)[C@H](O)[C@H]3O)nc2c1,u,u,-25,x,x,x
O=C(Nc1ccc(F)cc1)N(Cc1ccco1)Cc1cc2cc3c(cc2[nH]c1=O)OCO3,u,23µM*,u,18µM*,5%,u
COc1ccc(S(=O)(=O)N2CCc3cc4c(cc3C2C)OCCCO4)cc1 (stereo unspecified),16µM*,u,22,3%,-2%,5%
COC(=O)[C@]12CCCCC=C1N(CCc1ccc(OC)c(OC)c1)C(=O)[C@H](CC(=O)NCCCCc1ccccc1)C2,21µM*,16µM*,u,x,x,x
O=[N+]([O-])c1cc(Cl)ccc1N1CCCC1,-10%,-36%,0,2%,3%,-1%
CCOC(=O)C1(C)CCN1C(=O)Cc1ccc(OC)cc1 (stereo unspecified),-1%,-9%,23,x,x,x
